Source: PubChem BioAssay
The entries come from a sample that favours hits as a whole.
Dicer inh – blocks human Dicer maturation of pre-miR-21. AID 1347074. z-score at 25 µM. Q9UPY3. cat-ELCCA pre-miR-21 Dicer processing, chemiluminescence; stronger effect = higher value. actives 6% (n = 47,000); in the data active means z-score above about 3, passing the limit was not always enough;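 further: plate controls were vehicle for no effect and no enzyme for full effect; higher signal means more uncleaved substrate so more Dicer inhibition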
An asterisk follows results filed as active.

Screening c1cc(-c2nc3cc4sc(-c5ccn[nH]5)nc4cc3s2)[nH]n1 returned Dicer inh 3.2*.
CCOC(=O)C1=C(C)NC2=C(C(=O)CC(C)(C)C2)C1c1cc2c(cc1Cl)OCO2 (configuration not stated) was read as Dicer inh -0.39.
Screening O=C(C1Cc2ccccc2C1)N1CCOCC1 returned Dicer inh 7.3*.
`Cc1cc(S(=O)(=O)NC2C3(C)CCC(C3)C2(C)C)c(C)cc1Cl` (configuration not stated) gave Dicer inh -0.44.
Screening CCN(CC)CCNc1nc2c(c(=O)n(C)c(=O)n2C)n1Cc1ccc(Cl)c(Cl)c1 returned Dicer inh -0.88.
For COc1ccc(C2C(C(=O)OC(C)C)=C(C)NC3=C2C(=O)CC(C)(C)C3)cc1Br (configuration not stated) the results were Dicer inh -0.74.
Screening COc1ccc(C2CC(=O)C3=C(C2)Nc2ccccc2NC3c2cc(OC)ccc2OC)cc1 (configuration not stated) returned Dicer inh -0.4.
`CC(=O)Nc1sc2c(c1C#N)CCc1ccccc1-2` gave Dicer inh 0.06.
`Cc1ccc(S(=O)(=O)Nc2ccc(O)c3cccnc23)cc1` gave Dicer inh 3.3*.
`CCOC(=O)N1CCN(C2CC(=O)N(c3ccc(Cl)cc3)C2=O)CC1` (configuration not stated) gave Dicer inh -0.77.
Screening O=[N+]([O-])c1cc(C(F)(F)F)ccc1Oc1cccc(N2CCOCC2)c1 returned Dicer inh -1.2.
`Cc1nn2c(C(F)(F)F)cc(-c3ccco3)nc2c1-c1ccc(Cl)cc1` gave Dicer inh -1.1.
CCCOc1ccc(C2c3c(oc4ccc(F)cc4c3=O)C(=O)N2CCCN(C)C)cc1 (configuration not stated) was read as Dicer inh -1.1.
`CCc1ccc(CN2CCN(Cc3cccnc3)CC2)cc1` gave Dicer inh 3.1*.
Screening CCCCNCC(=O)c1c(N)n(C)c(=O)n(C)c1=O returned Dicer inh 2.4.
Screening O=C(CN1C(=O)/C(=C\c2ccc(OCc3ccccc3)cc2)N=C1c1ccccc1)c1cccs1 returned Dicer inh -1.9.
Screening O=C1CC(c2ccccc2Cl)Cc2c1cnn2-c1nc2ccccc2[nH]1 (configuration not stated) returned Dicer inh -0.41.
Screening CCOc1cc(C2Nc3ccc4ccccc4c3C3=C2C(=O)CC(C)(C)C3)ccc1O (configuration not stated) returned Dicer inh 0.64.
O=c1cc(-c2ccc(O)c(O)c2)oc2cc(O)cc(O)c12 was read as Dicer inh 12*.
`CCc1ccc(C2C3=C(CCCC3=O)NC3=C2C(=O)c2ccccc23)cc1` (configuration not stated) gave Dicer inh 1.9.
CC12CN(S(=O)(=O)c3ccccc3)CC(C)(CN(S(=O)(=O)c3ccccc3)C1)C2=O was read as Dicer inh 1.1.
`CCN1C(=O)C2(/C(=C(/O)c3ccc(C)cc3)C(=O)C(=O)N2CCCN2CCOCC2)c2ccccc21` (configuration not stated) gave Dicer inh 2.2.
CCCN1C(=O)C2(/C(=C(/O)c3ccccc3)C(=O)C(=O)N2CCN2CCOCC2)c2ccccc21 (configuration not stated) was read as Dicer inh 4.7*.
Nc1c(C(=O)Nc2ccc(F)cc2)sc2nc3c(cc12)CCCCC3 was read as Dicer inh 0.8.
`COCCOC(=O)C1=C(C)NC2=C(C(=O)CCC2)C1c1cccc2ccccc12` (configuration not stated) gave Dicer inh 0.3.
`O=C(/C=C1/NCCS1)c1ccc(Cl)cc1` gave Dicer inh 3.8*.
CCC1C2=C(CCCC2=O)NC2=C1C(=O)CCC2 was read as Dicer inh 0.37.
`CC1=CC(C)(C)Nc2ccc(OC(=O)COc3ccccc3)cc21` gave Dicer inh -3.4.
For NS(=O)(=O)c1ccc(NNC(=O)CC2(CC(=O)O)CCCC2)cc1 the results were Dicer inh 0.82.
`CN1CCOC(c2ccccc2)c2ccccc2C1` (configuration not stated) gave Dicer inh 0.53.
Screening CCCCOCC1CC2(CC(C)(c3csc(N)n3)OC2=O)C(=O)O1 (configuration not stated) returned Dicer inh -0.37.
For CCOC(=O)c1sc(-c2ccc(C(F)(F)F)cc2)nc1O the results were Dicer inh -0.27.
For COc1ccc(/C=C/c2nc(-c3ccc(C)cc3)no2)cc1OC the results were Dicer inh 3.8*.
`O=[N+]([O-])c1cc(Br)cnc1Sc1n[nH]c(-c2ccccc2)n1` gave Dicer inh -0.34.
`COc1ccccc1NC(=O)Nc1nnc(COc2ccccc2F)s1` gave Dicer inh 4.8*.
For CC1(C)Cc2c(c(N3CCOCC3)nc3sc4c(NCCCO)ncnc4c23)CO1 the results were Dicer inh 7.
Cc1ccc2oc(NC(=O)N3CCOCC3)cc(=O)c2c1 was read as Dicer inh -0.18.
CC(C)(C)NC(=O)c1cc2n(n1)C(C(F)(F)F)CC(c1ccco1)N2 (configuration not stated) was read as Dicer inh -0.06.
For S=C(NC1CCCCC1)C(=S)NC1CCCCC1 the results were Dicer inh -1.1.
ONC(=Nc1ccccc1)c1cccc(Cl)c1 was read as Dicer inh -1.7.
For Cc1ccc(/C(C#N)=C2C=C/C(=N\O)C(Cl)=C\2)cc1 the results were Dicer inh 2.6.
